# Several values for one entry are separate records, joined by “and”; a condition that tells them apart may be missing. Equal entries are not always repeated. Records with an inconclusive call do not appear. A call without a number means that no potency is given here. Activity calls are given as the source filed them. Unless noted, the call rests on the fitted dose curve; in most records, active means well fitted curve in the direction sought with a large enough effect; inconclusive means small, poorly fitted or top-dose-only effect, or another doubt; inactive means no such curve, though single readings can be large; an effect the other way counts as inactive or inconclusive.
# Legend:
# [1] = Cell Viability - LYMP2-024 (AID 988);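 further: cells exposed to compound for 24 hr at 37 °C; nearly all actives have a fitted effect of over 60% in size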
# In short: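 Cells at 2500 per well received compound for 24 hr after a 5 hr settling period. Viability was scored by CellTiter-Glo luminescence, with AC50 from Hill fits.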
# [2] = Cell Viability - LYMP2-026 (AID 989);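 further: cells exposed to compound for 24 h at 37 °C; nearly all actives have a fitted effect of over 50% in size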
# In short: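 Acute toxicity screen in complete culture medium, with 24 hr compound exposure at 37 C. Viability read as cellular ATP via luciferase reaction, with tetraoctylammonium bromide (6.4pM to 92 uM) as positive control.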
# [3] = biological target: Alpha-galactosidase A (Homo sapiens) (UniProt P06280); assay: Counterscreen for Glucocerebrosidase Inhibitors: qHTS Assay for Human alpha-Galactosidase at pH 4.5 (AID 992)
# Chain of Alpha-galactosidase A (Homo sapiens) (P06280 whole entry, looked up): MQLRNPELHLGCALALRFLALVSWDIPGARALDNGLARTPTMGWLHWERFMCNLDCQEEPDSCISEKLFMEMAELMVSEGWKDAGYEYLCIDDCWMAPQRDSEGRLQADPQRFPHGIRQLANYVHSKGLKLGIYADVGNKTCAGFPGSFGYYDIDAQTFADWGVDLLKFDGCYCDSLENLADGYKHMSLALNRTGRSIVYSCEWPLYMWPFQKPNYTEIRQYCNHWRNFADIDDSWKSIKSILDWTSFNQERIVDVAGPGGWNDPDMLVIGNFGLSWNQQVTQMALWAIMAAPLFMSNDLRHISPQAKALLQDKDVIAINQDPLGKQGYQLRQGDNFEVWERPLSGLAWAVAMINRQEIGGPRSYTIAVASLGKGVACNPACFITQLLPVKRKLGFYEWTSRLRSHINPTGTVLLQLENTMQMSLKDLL
# In short: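 Each compound is preincubated briefly with 2 nM enzyme before substrate addition (80 uM); plates then sit 20 min at ambient temperature, are quenched with 1M NaOH/1M glycine, and read fluorometrically.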
# [4] = Cell Viability - LYMP1-002 - Assay at 24 hr (AID 993)
# In short: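 Viability was judged from intracellular ATP using a luciferase read-out, following a 24-hour compound incubation at 37 C of lymphoblastoid cells seeded at 2500 per well. Concentration-response data were fitted to the Hill equation for AC50.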
# [5] = Cell Viability - LYMP1-002 - Assay at 40 hr (AID 994); further: nearly all actives have a fitted effect of over 60% in size
# In short: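 Concentration-dependent ATP loss after 40 hr treatment at 37 C defined toxicity; AC50 values were obtained by fitting the standard Hill equation.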
# [6] = biological target: alpha-glucosidase (Oryza sativa, rice) (UniProt Q653V4); assay: Counterscreen for Glucocerebrosidase Inhibitors: qHTS Assay for Rice alpha-Glucosidase at pH 5.0 (AID 997)
# In short: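 Endpoint fluorogenic assay at pH 5.0: compounds (0.7 nM to 77 uM) titrated against 4 nM rice enzyme and 400 uM 4-MU-alpha-glucoside for 20 min at room temperature; NaOH/glycine stop, read ex 365/em 440 nm, Hill-fitted AC50.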
# [7] = Validation of Assay for Modulators of Lamin A Splicing (AID 1459; active means well fitted curve in the direction sought with a large enough effect in the signal ratio; the % refers to the signal ratio;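 further: cells exposed to compound for two days before reading; ratio rise marks activators and ratio drop marks inhibitors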)
# In short: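 S3 HeLa stably expressing lamin A-EGFP splicing minigene and DsRed2, 600 cells/well in Opti-MEM with 2% FBS, treated 48 h at 37C; laser-scanning cytometry gives GFP/RFP total intensity ratio; ancitabine positive control, 0.5% DMSO vehicle.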
# [8] = qHTS Assay for Lipid Storage Modulators (AID 1519; calls by dose curve); settings: Drosophila S3 cells, BODIPY lipid droplet/cell ratio, laser cytometry, cells loaded with oleic acid
# In short: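 Cells seeded at 5,000 per well were treated with compounds over a concentration series and loaded with oleic acid (400 uM, as added). Lipid droplet fluorescence (488 nm excitation, 500-530 nm channel) was read by laser-scanning cytometry and normalized to 20 uM Triacsin C.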
# [9] = biological target: DNA repair nuclease/redox regulator APEX1 (Homo sapiens) (UniProt P27695); assay: qHTS Validation Assay for Inhibitors of the Human Apurinic/apyrimidinic Endonuclease 1 (APE1) (AID 1705;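 further: TAMRA fluorescence gain over two minutes as APE1 cuts a quenched THF abasic duplex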)
# Chain of DNA repair nuclease/redox regulator APEX1 (Homo sapiens) (P27695 whole entry, looked up): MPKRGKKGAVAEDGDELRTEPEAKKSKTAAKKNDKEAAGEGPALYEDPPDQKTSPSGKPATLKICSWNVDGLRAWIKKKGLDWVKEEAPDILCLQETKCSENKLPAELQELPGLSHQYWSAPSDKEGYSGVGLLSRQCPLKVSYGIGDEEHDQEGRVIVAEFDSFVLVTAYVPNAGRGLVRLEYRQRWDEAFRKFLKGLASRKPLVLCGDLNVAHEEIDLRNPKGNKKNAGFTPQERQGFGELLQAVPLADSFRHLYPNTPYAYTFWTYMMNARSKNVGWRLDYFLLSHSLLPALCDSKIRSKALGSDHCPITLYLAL
# In short: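 Fluorogenic double-stranded THF abasic-site substrate (5'-TAMRA/3'-BHQ-2), 50 nM final. Enzyme preincubated with compound 15 min at room temperature, then substrate added. Kinetic fluorescence (ex 525/em 598 nm) read three times at 60 s intervals; activity taken as third-minus-first read difference.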
# [10] = Counterscreen for APE1 Inhibitors: Fluorescent Dye Displacement Validation Assay (AID 1707)
# In short: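 Loss of Thiazole Orange fluorescence marks promiscuous DNA binders. The dye (250 nM) is mixed with 50 nM abasic-site dsDNA in pH7.5 Tris buffer containing MgCl2, then compounds are added and emission is read once.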
# [11] = biological target: Endonuclease 4 (Escherichia coli (strain K12)) (UniProt P0A6C1); assay: Counterscreen for APE1 Inhibitors: qHTS Validation Assay for Inhibitors of Endonuclease IV (AID 1708)
# In short: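 The reaction buffer contained 50 mM Tris-HCl pH 7.5, 50 mM NaCl, 2 mM MgCl2, 1 mM DTT and 0.01% Tween-20. Incision of a 50 nM fluorophore/quencher THF substrate by 2 nM enzyme was measured kinetically.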
# [12] = qHTS for differential inhibitors of proliferation of Plasmodium falciparum line 7G8 (AID 1815);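 further: parasite growth measured after three days of incubation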
# [13] = qHTS for differential inhibitors of proliferation of Plasmodium falciparum line GB4 (AID 1816); settings: Potency: Plasmodium falciparum GB4 proliferation inhibition;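 further: parasite growth measured after 72 h incubation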
# [14] = qHTS for differential inhibitors of proliferation of Plasmodium falciparum line 3D7 (AID 1876);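 further: parasite growth measured after three days of culture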
# [15] = qHTS for differential inhibitors of proliferation of Plasmodium falciparum line D10 (AID 1877);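 further: parasites grown with compound for 72 h before DNA staining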
# [16] = qHTS for differential inhibitors of proliferation of Plasmodium falciparum line W2 (AID 1883); settings: Potency: Plasmodium falciparum W2 proliferation inhibition;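 further: parasites grown with compound for 72 h before lysis and staining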; further: potency means the concentration at half of the fitted maximal effect
# [17] = qHTS for differential inhibitors of proliferation of Plasmodium falciparum line HB3 (AID 1886); settings: Potency: Plasmodium falciparum HB3 proliferation inhibition;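 further: parasites grown with compound for 72 h before SYBR Green readout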
# [18] = qHTS Assay for Modulators of Human Peripheral Myelin Protein 22 (PMP22) Expression/Activity (AID 1967; active means well fitted curve in the direction sought with a large enough effect in the signal ratio; the % refers to the signal ratio)
# In short: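 Mouse MSC80 Schwann cells carrying Pmp22 promoter–green click beetle luciferase plus EF-alpha–red luciferase control, dosed 24 h at 37 °C. Dual-filter luminescence, overlap-corrected; %Activity from green/red ratio normalised to untreated cells, concentration-response curves fitted.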
# [19] = biological target: Ferritin light chain (Equus caballus) (UniProt P02791); assay: qHTS Validation Assay for Identification of Novel General Anesthetics (AID 2323)
# Chain of Ferritin light chain (Equus caballus) (P02791 2-175 limits assumed): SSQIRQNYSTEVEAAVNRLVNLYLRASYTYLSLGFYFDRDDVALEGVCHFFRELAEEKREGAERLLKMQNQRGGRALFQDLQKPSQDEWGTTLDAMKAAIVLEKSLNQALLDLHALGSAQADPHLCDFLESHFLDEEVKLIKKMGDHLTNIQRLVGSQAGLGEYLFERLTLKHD
# In short: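 Horse-spleen apoferritin (10 uM) in PBS with 50% saturated 1-aminoanthracene; compounds pin-transferred, 10 min at room temperature. Fluorescence read at 380/535 nm, normalized to free 1-AMA and 1-AMA/apoferritin values; four-parameter Hill fit.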
# [20] = qHTS Assay for Identification of Small Molecule Inducers of Hypoxia Response (AID 2120; active means well fitted curve in the direction sought with a large enough effect in the signal ratio, with a control signal flat, not every such curve was filed as active; the % refers to the signal ratio)
# In short: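 HRE-bla ME-180, 2500 cells/well, 0.5% dialyzed FBS medium; cpd titration, 17 h 37 degrees C; CCF4 2.5 h RT; Ex 405, Em 460/530 ratio -> %Activity, AC50.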
# [21] = measured here: cell count channel max response
# [22] = measured here: lipid channel max response
smiles,measurement,setting,value
CC(=O)Oc1ccccc1C(=O)O,outcome,[1],inactive
same,outcome,[2],inactive
same,outcome,[3],inactive
same,outcome,[4],inactive
same,outcome,[5],inactive
same,outcome,[6],inactive
same,outcome,[7],inactive
same,"activity change, negative = inhibition",[8]; at 57.5 µM (top of the series),4.32% (inactive)
same,max response,[8]; [21],19.3%
same,max response,[8]; [22],27.8%
same,outcome,[9],inactive
same,outcome,[10],inactive
same,outcome,[11],inactive
same,Potency,[12],inactive
same,Potency,[13],inactive
same,Potency,[14],inactive
same,Potency,[15],inactive
same,Potency,[16],inactive
same,Potency,[17],inactive
same,outcome,[18],inactive
same,outcome,[19],inactive
Cc1cnc(NC(=O)C2=C(O)c3ccccc3S(=O)(=O)N2C)s1,outcome,[3],inactive
same,outcome,[6],inactive
same,outcome,[7],inactive
same,outcome,[9],inactive
same,outcome,[10],inactive
same,outcome,[11],inactive
same,Potency,[14],inactive
same,Potency,[15],inactive
same,Potency,[16],8.91 µM (active)
same,Potency,[17],inactive
same,outcome,[19],inactive
Nc1nc2ccc(OC(F)(F)F)cc2s1,outcome,[3],inactive
same,outcome,[6],inactive
same,"activity change, negative = inhibition",[8]; at 25.7 µM (top of the series),-1.29% (inactive)
same,"activity change, negative = inhibition",[8]; at 57.5 µM (top of the series),1.85% (inactive)
same,max response,[8]; [21],-7.42% and -26.5%
same,max response,[8]; [22],-8.28% and -25.3%
same,outcome,[9],inactive
same,outcome,[10],inactive
same,outcome,[11],inactive
same,Potency,[12],inactive
same,Potency,[13],inactive
same,Potency,[14],inactive
same,Potency,[15],inactive
same,Potency,[17],inactive
same,outcome,[19],inactive
NC(=O)c1cnccn1,outcome,[1],inactive
same,outcome,[2],inactive
same,outcome,[3],inactive
same,outcome,[4],inactive
same,outcome,[5],inactive
same,outcome,[6],inactive
same,"activity change, negative = inhibition",[8]; at 57.5 µM (top of the series),8.38% (inactive)
same,max response,[8]; [21],10.7%
same,max response,[8]; [22],23.4%
same,outcome,[9],inactive
same,outcome,[10],inactive
same,outcome,[11],inactive
same,Potency,[12],inactive
same,Potency,[13],inactive
same,Potency,[14],inactive
same,Potency,[15],inactive
same,Potency,[16],inactive
same,Potency,[17],inactive
same,outcome,[19],inactive
NS(=O)(=O)c1cc2c(cc1Cl)NC=NS2(=O)=O,outcome,[1],inactive
same,outcome,[2],inactive
same,outcome,[3],inactive
same,outcome,[4],inactive
same,outcome,[5],inactive
same,outcome,[6],inactive
same,outcome,[7],inactive
same,"activity change, negative = inhibition",[8]; at 25.7 µM (top of the series),-2.79% (inactive)
same,"activity change, negative = inhibition",[8]; at 57.5 µM (top of the series),7.25% (inactive) and -0.143% (inactive)
same,max response,[8]; [21],3.82% and 7.17% and -12.5%
same,max response,[8]; [22],1.14% and 18.5% and -16.5%
same,outcome,[9],inactive
same,outcome,[10],inactive
same,outcome,[11],inactive
same,Potency,[12],inactive
same,Potency,[13],inactive
same,Potency,[14],inactive
same,Potency,[15],inactive
same,Potency,[17],inactive
same,outcome,[18],inactive
same,outcome,[20],inactive
same,outcome,[19],inactive
Nc1ccc(S(=O)(=O)Nc2ccnn2-c2ccccc2)cc1,outcome,[3],inactive
same,outcome,[6],inactive
same,outcome,[7],inactive
same,"activity change, negative = inhibition",[8]; at 25.7 µM (top of the series),-1.01% (inactive)
same,"activity change, negative = inhibition",[8]; at 57.5 µM (top of the series),14.1% (inactive)
same,max response,[8]; [21],-3.22% and 11.1%
same,max response,[8]; [22],-3.23% and 26.2%
same,outcome,[9],inactive
same,outcome,[10],inactive
same,outcome,[11],inactive
same,Potency,[12],inactive
same,Potency,[13],inactive
same,Potency,[14],inactive
same,Potency,[15],inactive
same,Potency,[16],inactive
same,Potency,[17],inactive
same,outcome,[18],inactive
